PGE2 EP2 inh – human EP2 receptor antagonists, primary screen, TR-FRET cAMP, C6 glioma cells; Prostaglandin E2 receptor EP2 subtype (Homo sapiens), P43116; C6 glioma cells expressing human EP2; cells stimulated with saturating PGE2; inhibition, % at 25 µM; 260,000 tested, 0.52% active; AID 1422, 2008;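 active = percent inhibition above 40 after rounding to a whole number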;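 also: rat C6 glioma host cells with rolipram phosphodiesterase inhibitor present; the protocol text gives 20 µM as final concentration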
Target sequence (P43116 whole entry, looked up): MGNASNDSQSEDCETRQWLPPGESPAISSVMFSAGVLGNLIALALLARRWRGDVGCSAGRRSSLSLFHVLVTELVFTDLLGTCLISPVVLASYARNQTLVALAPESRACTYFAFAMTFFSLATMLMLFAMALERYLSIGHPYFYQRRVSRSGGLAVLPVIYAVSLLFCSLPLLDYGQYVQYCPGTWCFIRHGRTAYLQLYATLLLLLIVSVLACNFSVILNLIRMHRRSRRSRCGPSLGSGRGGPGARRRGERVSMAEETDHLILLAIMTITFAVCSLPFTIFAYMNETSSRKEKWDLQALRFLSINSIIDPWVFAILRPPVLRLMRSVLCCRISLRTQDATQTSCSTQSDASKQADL
SKN-1 block – suppressors of acrylamide-induced Pgst-4::GFP reporter in worms, primary screen, SKN-1 inhibitor project, whole organism, uHTS, GFP/RFP fluorescence ratio, strain VP596; inhibition, % at 21.8 µM; C. elegans VP596 Pgst-4::GFP/RFP ratio, 24 h; AID 624304, 2012; 360,000 tested, 0.49% active;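 active = interference check ratio from 0.5 to 1.5 plus GFP to RFP signal ratio inhibition reaching or exceeding a fixed threshold, cut at about 30% in these data, passing the limit was not always enough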
PG9 Ab binder – binders of HIV-1 gp120 antibody PG9, primary screen, biochemical, TR-FRET | HIV-1 gp120 / PG9 antibody interaction | TR-FRET gp120-PG9 antibody binding | inhibition, % at 6.7 µM | 360,000 tested, 0.43% active | AID 624416, 2012; in the data active = inhibition above about 8.5%
EP2 mod – EP2 receptor modulators, cAMP readout, primary screen, cell-based, HTRF cAMP, PGE2 stimulation; Prostaglandin E2 receptor EP2 subtype (Homo sapiens), P43116; EP2-expressing cells, cAMP HTRF FRET, PGE2 co-stimulation; induction, % at 25 µM; 260,000 tested, 0.83% active;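 active = compounds whose cAMP rise, as percent of the full-agonist control response, exceeds 60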;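 also: rat C6 glioma line stably carrying human EP2 under a CMV promoter; the protocol text gives 20 µM as final concentration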
RAM network inh – inhibitors of the yeast RAM network, primary screen, dse1pr::URA3 reporter, 5-FOA selection; S. cerevisiae dse1pr::URA3 reporter, 5-FOA growth OD615, 2 d; analog-sensitive cbk1-as2 kinase mutant strain; inhibition, % at 50 µM; 190,000 tested, 1.8% active; AID 868, 2007;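 active = inhibition above a set limit, 3 SD over mean compound inhibition, cut at about 8.4% in these data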;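 also: inhibition rescues growth on 5-FOA so higher OD means more RAM inhibition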
Rev-erbA mod – modulators of Rev-erb alpha DNA binding, primary screen, biochemical, FITC-DNA, fluorescence polarization, uHTS | Rev-erbα–FITC-DNA binding, 90 min | activity, % at 10 µM | 370,000 tested, 0.79% active;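 active = activity above about 14%, limit read from the data; passing the limit was not always enough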
Of the large screens only hits and unclear results are named; the others gave an inactive call; ! = not confirmed by another sample. Hits are enriched below; roughly 2.9% of the tested compounds scored in any of these assays.

CCCCCC(=O)Nc1cc(N(C)C)nc2ccccc12	PGE2 EP2 inh 40 (no result: EP2 mod)
CCC(c1nnnn1C(C)(C)CC)N(CCO)Cc1cc2cc(C)ccc2[nH]c1=O (configuration not stated)	none (no result: SKN-1 block, PG9 Ab binder, RAM network inh, Rev-erbA mod)
CC(C(=O)N1CCN(C)CC1)N1C(=O)c2ccccc2C1=O (configuration not stated)	SKN-1 block 36
CCN(CCCNC(=O)CC(C(=O)N1CCc2ccccc21)n1ccnc1)c1cccc(C)c1 (configuration not stated)	SKN-1 block 38
CCN(CC)S(=O)(=O)c1ccc2oc(SCc3ccc(F)cc3)nc2c1	RAM network inh 10.0
O=C(Nc1ccc(CN2CCOCC2)cc1)c1cc2ccccc2o1	SKN-1 block 56
Cc1nc2c3ccccc3nc(NNC(=O)CCC(=O)NCCC(C)C)n2n1	RAM network inh 9.2
CN(C)S(=O)(=O)c1cccc(NC(=O)COC(=O)/C=C/c2ccc3c(c2)OCO3)c1	none
c1ccc(Oc2nc(-c3cccnc3)nc3ccccc23)cc1	EP2 mod 87 (no result: RAM network inh)
CCOC(=O)Cc1csc(NC(=S)NC(=O)c2ccc(C)cc2)n1	RAM network inh 9.7
O=C(c1ccc(F)cc1)N(Cc1cccs1)C1CCS(=O)(=O)C1 (configuration not stated)	none (no result: PGE2 EP2 inh, EP2 mod, RAM network inh)
Cc1[nH]n(-c2ccccc2)c(=O)c1/C=N/c1ccccn1	SKN-1 block 51
Clc1ccc(N2CCN(/N=C/c3cccnc3)CC2)cc1	SKN-1 block 66 (no result: PGE2 EP2 inh, EP2 mod, RAM network inh)
COc1cccc(OCCn2cccc2/C=C2/C(=N)N3OC(C)=CC3=NC2=O)c1	RAM network inh 10.8
COc1ccc2c(c1)OC1(CCN(CC(O)c3ccc4c(c3)CCC4)CC1)CC2O (configuration not stated)	none (no result: SKN-1 block, PG9 Ab binder, RAM network inh, Rev-erbA mod)
O=C(c1cccc(Cl)c1)N1CCC(O)(c2cccnc2)CC1	none (no result: PGE2 EP2 inh, SKN-1 block, PG9 Ab binder, RAM network inh, Rev-erbA mod)
C#CCn1c(=NC(=O)c2ccc(S(=O)(=O)N3CCCc4ccccc43)cc2)sc2cc(S(N)(=O)=O)ccc21	none
Cc1cccnc1Nc1nc(-c2ccc(F)cc2)cs1	SKN-1 block 42 (no result: PGE2 EP2 inh, EP2 mod, RAM network inh)
CCn1c(CSc2nnc(-c3ccncc3)n2CCOC)nc2cc(C(=O)O)ccc21	SKN-1 block 38
COc1ccccc1NC(=O)C(NC(=O)OC(C)(C)C)C(C)OCc1ccccc1 (configuration not stated)	EP2 mod 63 (no result: PG9 Ab binder)
Cc1ccc2c(CC(=O)OCc3cc(=O)n4c(n3)sc3ccccc34)coc2c1	none (no result: PGE2 EP2 inh)
CC(OC(=O)c1ccc(S(=O)(=O)N(C)c2ccccc2)cc1)C(=O)NCCC1=CCCCC1 (configuration not stated)	RAM network inh 8.8
CCOC(=O)CSc1ccc(S(=O)(=O)N2CCC(C)CC2)cc1[N+](=O)[O-]	RAM network inh 11
Cc1cc(S(=O)(=O)N2CCN(c3c(C)cccc3C)CC2)ccc1F	RAM network inh 10
COc1ccc(C2(C(=O)N[C@H](Cn3nc(C4CC4)ccc3=O)C(C)C)CCCCC2)cc1	none (no result: PGE2 EP2 inh, SKN-1 block, PG9 Ab binder, RAM network inh, Rev-erbA mod)
CCn1c(SCC(=O)Nc2ccc(C)cc2)nnc1-c1ccco1	none (no result: SKN-1 block, PG9 Ab binder, RAM network inh, Rev-erbA mod)
COc1cccc(-c2nn3c(-c4cccc(C)c4)nnc3s2)c1	none
O=S(=O)(O)c1cc(O)c2c(N=Cc3ccccc3O)cc(S(=O)(=O)O)cc2c1	none (no result: SKN-1 block, PG9 Ab binder, RAM network inh, Rev-erbA mod)
COc1ccc(CCNC(=O)C2CC(c3cccc(Br)c3)=NO2)cc1OC (configuration not stated)	none (no result: SKN-1 block, PG9 Ab binder, RAM network inh, Rev-erbA mod)
COC(=O)C12OCC34C(CC5C(C)=C(O)C(=O)CC5(C)C3C(O)C1O)OC(=O)C(OC(=O)C=C(C)C)C24 (configuration not stated)	SKN-1 block 40.9 (no result: PGE2 EP2 inh, EP2 mod, RAM network inh)
COc1ccc2c(c1)cc(C)c1nnc(SCC(=O)OC(C)C)n12	none (no result: SKN-1 block, PG9 Ab binder, RAM network inh, Rev-erbA mod)
COc1cc(OC)cc(-c2c(Sc3ccccc3)c3cc(-c4cnc(OC)nc4)ccc3n2C)c1	none (no result: PGE2 EP2 inh, EP2 mod, RAM network inh)
O=C(CCCc1nc2ccccc2s1)N1CCN(S(=O)(=O)c2cccs2)CC1	RAM network inh 8.8
CC(C)OC(=O)CSc1nnnn1-c1ccc2c(c1)OCCO2	SKN-1 block 45.1
CC1Cc2cc(-c3csc(NC(=O)CCl)n3)ccc2N1C(=O)C1CC1 (configuration not stated)	none (no result: PGE2 EP2 inh, EP2 mod, RAM network inh)
Nc1ccc(N=Nc2c(S(=O)(=O)O)cc3ccccc3c2S(=O)(=O)O)cc1	PGE2 EP2 inh 41 (no result: SKN-1 block, PG9 Ab binder, RAM network inh, Rev-erbA mod)
C/C(N[O-])=C(\C)[N+]([O-])=[Co].CC(=N\[O-])/C(C)=N/[O-].O[C@@H]1[CH-]CCCC1.c1ccncc1	PGE2 EP2 inh 43.4 (no result: SKN-1 block, PG9 Ab binder, RAM network inh, Rev-erbA mod)
Cn1c2c(c(=O)n(C)c1=O)CN(CCCN1CCOCC1)CN2	none
Cc1ccc(Cl)cc1N1CCN(S(=O)(=O)c2ccc3[nH]c(=O)ccc3c2)CC1	none (no result: PGE2 EP2 inh, EP2 mod, RAM network inh)
CCCCNc1oc(-c2cccs2)nc1S(=O)(=O)c1ccccc1	RAM network inh 9.5
Cc1sc2nc(C(C)C)n3c(=O)n(CC(=O)NC(C)C)nc3c2c1C	none (no result: PGE2 EP2 inh, SKN-1 block, PG9 Ab binder, RAM network inh, Rev-erbA mod)
O=C(CN1CCOCC1)Nc1ccccc1C(=O)O	PGE2 EP2 inh 126!
CCOc1ccc2[nH]c(=O)c(CN(Cc3nnnn3C3CCCCC3)CC3CCCO3)cc2c1 (configuration not stated)	none (no result: SKN-1 block, PG9 Ab binder, RAM network inh, Rev-erbA mod)
COc1ccc(C(=O)[C@H](Br)[C@H](Br)C(=O)O)cc1	PGE2 EP2 inh 42 (no result: SKN-1 block, PG9 Ab binder, RAM network inh, Rev-erbA mod)
Cc1oc(C(C)(C)C)cc1C(=O)Nc1cccc(/C=C/C(=O)O)c1	RAM network inh 8.4
O=C(CN1CCCC1)Nc1ccccc1Sc1ccccc1	EP2 mod 61
Cc1cccc(C)c1OCC(O)CN(Cc1ccccc1O)C1CCCCC1 (configuration not stated)	SKN-1 block 37
Clc1ccc(C=Cc2ccccn2)c(Cl)c1	SKN-1 block 85 (no result: PGE2 EP2 inh, EP2 mod, RAM network inh)
Cn1cnnc1SCC(N)=O	none (no result: SKN-1 block, PG9 Ab binder, RAM network inh, Rev-erbA mod)
O=C(O)COc1ccc(/C=N/NC(=O)C(O)(c2ccccc2)c2ccccc2)cc1	SKN-1 block 40 (no result: PGE2 EP2 inh, EP2 mod, RAM network inh)
Nc1cc2c(nc3c4ccccc4c(N)cc3[n+]2-c2cccc3ccccc23)c2ccccc12 (tested in a mixture with another compound)	PGE2 EP2 inh 54 (no result: SKN-1 block, PG9 Ab binder, RAM network inh, Rev-erbA mod)
COc1cc(NC(=O)C2CC(c3ccccc3Cl)=NO2)c(OC)cc1Cl (configuration not stated)	none (no result: SKN-1 block, PG9 Ab binder, RAM network inh, Rev-erbA mod)
Cc1cc(C)c2nc(C(F)(F)F)nc(N3CCN(C(=O)c4ccco4)CC3)c2c1	SKN-1 block 36
O=C(O)c1c(-c2c3ccc(=O)cc-3oc3cc(O)ccc23)cc2ccccc2c1-c1ccccc1	PGE2 EP2 inh 42 (no result: SKN-1 block, PG9 Ab binder, RAM network inh, Rev-erbA mod)
CC[C@H](Cn1nc(-c2ccoc2C)oc1=O)NC(=O)C1CCCC1	none (no result: SKN-1 block, PG9 Ab binder, RAM network inh, Rev-erbA mod)
O=C(c1cc(-c2ccccc2)nc2ccccc12)N1CCOCC1	none
O=C(c1ccc2c(c1)OCCO2)N1CCCC(c2ncncc2-c2ccncc2)C1 (configuration not stated)	none (no result: PGE2 EP2 inh, SKN-1 block, PG9 Ab binder, RAM network inh, Rev-erbA mod)
Cn1c(Cn2nnc3ccccc32)nnc1SCC(=O)N1CCCC1	none (no result: SKN-1 block, PG9 Ab binder, RAM network inh, Rev-erbA mod)
N#Cc1cnn2c(C(F)(F)F)c3c(nc12)CCC3	none (no result: SKN-1 block, PG9 Ab binder, RAM network inh, Rev-erbA mod)
